Shown are actives, neighbours in structure and some others; about 3.5% of the full set was active somewhere.
BoNT F protease: BoNT/F light chain protease inhibitors, primary screen, biochemical, flow cytometry, MLPCN library. Botulinum neurotoxin type F light chain protease (Clostridium botulinum). hit rate 0.22% among 360,000. inhibition, % at 10 µM. Multiplex microsphere protease cleavage assay. AID 588497, 2011; in the data active means inhibition above about 35%, passing the limit was not always enough; inconclusive means no clear call, values can overlap the other calls
Autofluor counter: flagged as autofluorescent in microsphere protease counterscreen. compound autofluorescence counterscreen, microsphere flow cytometry; active compounds read high. hit rate 3.1% among 360,000. AID 624483. fluorescence intensity (test concentration not listed); in the data active means fluorescence intensity above about 16000; inconclusive means no clear call, values can overlap the other calls
Anthrax LF inh2: Bacillus anthracis LF protease inhibitors, primary screen, biochemical, multiplex microsphere, MLPCN library | multiplex microsphere protease cleavage assay | inhibition, % at 10 µM | AID 588501, 2011 | hit rate 0.12% among 360,000 | Lethal factor (Bacillus anthracis), P15917; in the data active means inhibition above about 30%; inconclusive means no clear call, values can overlap the other calls
Target sequence (P15917 whole entry, looked up): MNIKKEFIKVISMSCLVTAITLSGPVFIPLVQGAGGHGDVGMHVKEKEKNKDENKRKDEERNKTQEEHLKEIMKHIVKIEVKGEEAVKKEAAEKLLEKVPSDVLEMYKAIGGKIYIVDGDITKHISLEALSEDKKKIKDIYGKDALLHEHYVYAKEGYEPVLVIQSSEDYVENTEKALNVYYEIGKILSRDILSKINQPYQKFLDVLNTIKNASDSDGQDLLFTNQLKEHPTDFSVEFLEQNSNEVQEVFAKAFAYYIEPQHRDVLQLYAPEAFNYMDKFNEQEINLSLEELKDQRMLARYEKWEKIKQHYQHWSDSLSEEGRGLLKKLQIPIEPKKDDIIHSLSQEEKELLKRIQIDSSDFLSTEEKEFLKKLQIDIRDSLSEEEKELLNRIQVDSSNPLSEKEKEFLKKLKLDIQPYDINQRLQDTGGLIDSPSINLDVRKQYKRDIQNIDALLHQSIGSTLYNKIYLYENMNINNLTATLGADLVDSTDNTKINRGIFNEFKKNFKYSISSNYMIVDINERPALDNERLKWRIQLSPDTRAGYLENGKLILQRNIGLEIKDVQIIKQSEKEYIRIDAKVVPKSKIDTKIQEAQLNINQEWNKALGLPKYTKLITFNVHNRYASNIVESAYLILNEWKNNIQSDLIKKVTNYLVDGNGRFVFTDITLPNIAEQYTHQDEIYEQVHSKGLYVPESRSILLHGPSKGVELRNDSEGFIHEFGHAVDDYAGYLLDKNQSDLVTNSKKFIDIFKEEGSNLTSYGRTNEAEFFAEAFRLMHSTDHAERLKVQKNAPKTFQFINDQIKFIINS
BoNT A protease: BoNT/A light chain protease inhibitors, primary screen, biochemical, flow cytometry, MLPCN library; Botulinum neurotoxin type A light chain protease (Clostridium botulinum A str. ATCC 3502); multiplex microsphere protease substrate cleavage; inhibition, % at 10 µM; hit rate 0.17% among 360,000; AID 588499, 2011; in the data active means inhibition above about 30%; inconclusive means no clear call, values can overlap the other calls
BoNT-A LC CP2: BoNT/A light chain protease inhibitors, confirmation, biochemical, flow cytometry, cherry pick 2; AID 602325, 2012; shares compounds with BoNT A protease; multiplex microsphere protease cleavage assay; inhibition, % at 10 µM; hit rate 10% among 150; in the data active means inhibition above about 24%
LF protease CP2: Bacillus anthracis LF protease inhibitors, confirmation, biochemical, multiplex microsphere | shares compounds with BoNT A protease | multiplex microsphere protease cleavage assay | inhibition, % at 10 µM | hit rate 7% among 150 | AID 602327, 2012
BoNT-F LC CP2: BoNT/F light chain protease inhibitors, confirmation, biochemical, flow cytometry, cherry pick 2; shares compounds with BoNT A protease; multiplex microsphere protease cleavage assay; inhibition, % at 10 µM; hit rate 7% among 150; AID 602336, 2012
Of the large screens only hits and unclear results are named; the others gave an inactive call (follow-up assays come after a bar, where shown). Unless noted, no stated cut-off is given here; in the data, active means inhibition above about 25%; inactive means the rest.

Cc1ccc(C(=O)CCC(=O)CCC(=O)O)cc1	none
CCN(CC)S(=O)(=O)c1ccc(C(=O)NCc2ccc3c(c2)cc(C)n3C)cc1	BoNT A protease 81 | BoNT-A LC CP2 inactive | LF protease CP2 inactive | BoNT-F LC CP2 inactive
Cc1ccccc1-c1cc2c(c3c1ccn3C)C1CCC2C1 (stereo not drawn)	none | BoNT-A LC CP2 inactive | LF protease CP2 inactive | BoNT-F LC CP2 inactive
Cn1ccc2c(-c3ccc(C(F)(F)F)cc3)cc3c(c21)C1CCC3C1 (stereo not drawn)	none | BoNT-A LC CP2 inactive | LF protease CP2 inactive | BoNT-F LC CP2 inactive
CCCCn1nnc(NC(=O)C(c2ccccc2)c2ccccc2)n1	none
Cc1cc2cc(CNC(=O)c3ccc(S(=O)(=O)N4CCCC4)cc3)ccc2n1C	BoNT A protease 80 | BoNT-A LC CP2 inactive | LF protease CP2 inactive | BoNT-F LC CP2 inactive
O=S(=O)(c1ccccc1)N1CCCCC1CCc1ccccc1 (stereo not drawn)	none
Cn1ccc2c(-c3ccc(F)cc3)cc3c(c21)C1CCC3C1 (stereo not drawn)	none | BoNT-A LC CP2 inactive | LF protease CP2 inactive | BoNT-F LC CP2 inactive
O=C(CN1C(=O)COc2ccc(S(=O)(=O)N3CCOCC3)cc21)Nc1cccc(Cl)c1	none
Cn1ccc2c(-c3ccc4c(c3)OCCO4)cc3c(c21)C1CCC3C1 (stereo not drawn)	none | BoNT-A LC CP2 inactive | LF protease CP2 inactive | BoNT-F LC CP2 inactive
Cc1ccsc1/C=N/N=C/c1sccc1C	none
COc1ccc(-c2cc3c(c4c2ccn4C)C2CCC3C2)cc1F (stereo not drawn)	none | BoNT-A LC CP2 inactive | LF protease CP2 inactive | BoNT-F LC CP2 inactive
COc1ccc(-c2nc3c(Cl)cc(C(F)(F)F)cn3c2Cc2ccsc2)cc1OC	none | BoNT-A LC CP2 inactive | LF protease CP2 inactive | BoNT-F LC CP2 inactive
COc1cc(SC)ccc1C(=O)OCC(=O)N1CC(=O)Nc2ccccc21	none
CN(C)c1ccc(/C=C2/C[N+](C)(C)C/C(=C/c3ccc(N(C)C)cc3)C2=O)cc1	Anthrax LF inh2 41, BoNT A protease 86 | BoNT-A LC CP2 48 | LF protease CP2 28 | BoNT-F LC CP2 inactive
CCCCN(CCCC)Cc1cc(=O)oc2cc(OC)c(Cl)cc12	none
CNc1c(NS(=O)(=O)c2ccc(Br)cc2)c(=O)oc2ccccc12	none
CCOC(=O)c1nnn(-c2nc(OC)nc(N3CCCC3)n2)c1-c1ccccc1	none
Cc1cc2cc(CNC(=O)c3ccc(S(=O)(=O)N4CCCCC4)cc3)ccc2n1C	BoNT A protease 80 | BoNT-A LC CP2 inactive | LF protease CP2 inactive | BoNT-F LC CP2 inactive
CC1(C)OC(=O)N(CC(=O)Nc2ccccc2)C1(C)O (stereo not drawn)	none

Screening data from PubChem BioAssay.
